PubChem BioAssay (NCATS)
Records with an inconclusive call do not appear. Activity calls are given as the source filed them. The call rests on the fitted dose curve; in most records, active means well fitted curve in the direction sought with a large enough effect; inconclusive means small, poorly fitted or top-dose-only effect, or another doubt; inactive means no such curve, though single readings can be large; an effect the other way counts as inactive or inconclusive.

Key:
[1] = Cellular Toxicity (caspase-3) Mesangial (AID 660);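 further: combined caspase 3 and 7 activity read by Caspase-Glo luminescence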
Outline: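 Human renal glomerular mesangial cells, 1000/well, 5 h at 37 C before 16 h compound treatment. Caspase-Glo 3/7 luminescence after 20 min; normalized to DMSO and 100 uM tamoxifen, AC50 from Hill fit.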

[2] = Cellular Toxicity (caspase-3) SK-N-SH (AID 661)
Outline: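 Human SK-N-SH neuroblastoma cells, 1500/well, were exposed to compounds for 16 hours at 37 °C. Caspase-Glo 3/7 luminescence was normalized to DMSO (basal) and 10 uM staurosporine (100%), and AC50 came from a Hill fit.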

[3] = Cellular Toxicity (caspase-3) H-4-II-E (AID 663)
Outline: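 Rat hepatoma H-4-II-E cells (1500/well) plated 5 hr, then exposed to compound titrations for 16 hr at 37 °C. Caspase-Glo 3/7 luminescence read after 20 min at RT; data normalized to DMSO and 100 uM tamoxifen, AC50 from Hill fits.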

[4] = Cellular Toxicity (caspase-3) Hek293 (AID 664);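 further: cells exposed to compound for 16 h at 37 °C before readout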
Outline: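 HEK293 cells in complete medium treated 16 h at 37 °C, then Caspase-Glo 3/7 luminescence read after 20 min at room temperature. Normalized to DMSO and 100 uM tamoxifen; AC50 from Hill fit of concentration-response.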

[5] = Cellular Toxicity (caspase-3) N2a (AID 665);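 further: compound exposure lasted 16 h at 37 °C before readout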
Outline: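 Mouse N2a neuroblastoma cells, 1500 per well, treated 16 h at 37 °C in complete medium; caspase-3/7 activity by Caspase-Glo luminescence after 1 h. Normalized to DMSO and 10 uM staurosporine; AC50 from Hill fits.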

[6] = Cellular Toxicity (caspase-3) NIH 3T3 (AID 666);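 further: caspase signal read after 16 h compound exposure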
Outline: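 Mouse NIH 3T3 fibroblasts (1000/well) treated 16 h at 37 C; caspase-3/7 activity measured by Caspase-Glo 3/7 luminescence after 20 min. Normalized to DMSO and 100 uM tamoxifen; AC50 from Hill fits.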

[7] = Cellular Toxicity (caspase-3) Renal Proximal Tubule (AID 667);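 further: cells exposed to compound for 16 hours at 37 °C before detection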
Outline: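 Freshly isolated primary rat kidney proximal tubule cells, 1000/well, treated 16 hr at 37 °C, then Caspase-Glo 3/7 luminescence after 1 hr. Normalized to DMSO and 10 uM staurosporine; AC50 from Hill fit.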

[8] = Confirmation and Secondary Assay for Modulators of Hemoglobin Beta Chain Splicing at IVS2 654 locus (AID 910);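 further: HeLa cells stably carrying EGFP split by mutant beta-globin IVS2-654 intron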
Outline: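 HeLa cells stably expressing EGFP interrupted by β-globin IVS2-654 intron, seeded overnight in Opti-MEM/2% FCS, then treated 2 days at 37 °C. Restored splicing read as total peak GFP intensity per well by laser scanning cytometry (488 nm excitation, 500–520 nm emission); 500 nM antisense PNA as control.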

[9] = Cell Viability - LYMP2-001 (AID 921); further: series mostly up to about 92 µM; nearly all actives have a fitted effect of over 70% in size
Outline: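 Human lymphoblastoid LYMP2-001 cells, 2500 per well, in complete medium, treated 24 h at 37 C. Viability from cellular ATP by CellTiter-Glo luminescence; AC50 from Hill-equation fits of qHTS concentration-response.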

[10] = Confirmation and Secondary Assay for Modulators of Hemoglobin Beta Chain Splicing at IVS2 705 locus (AID 930);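 further: HeLa cells stably expressing the EGFP-705 splicing reporter; GFP fluorescence per well restored by corrected splicing of the IVS2-705 intron in EGFP; series mostly up to about 46 µM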
Outline: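 Read-out: total peak GFP fluorescence per well (488 nm excitation, 500-520 nm emission) by laser-scanning cytometry. Cells: HeLa EGFP-705 splicing reporter, 2 days compound exposure in Optimem/2% FCS.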

[11] = MultiTox-Fluor Cytotoxicity Assay - LYMP1-001 - Dead Cells (AID 946)
Outline: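 In this qHTS, 15 uM tetraoctylammonium bromide defined 100% and DMSO defined basal activity. Lymphoblastoid cells (LYMP1-001, 2500 per well) received compound for 16 hr at 37 C before a fluorogenic dead-cell substrate readout at 485/520 nm.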

[12] = MultiTox-Fluor Cytotoxicity Assay - LYMP1-001 - Live Cells (AID 947)
[13] = Cell Viability - LYMP1-002 - Assay at 16 hr (AID 948)
Outline: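 LYMP1-002 human lymphoblastoid cells, 2500/well, were treated with compounds for 16 hr at 37 C in complete medium. Viability was read as intracellular ATP by CellTiter-Glo luminescence, and AC50 was derived from a Hill fit to concentration-response data.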

[14] = MultiTox-Fluor Cytotoxicity Assay - LYMP1-002 - Live Cells (AID 955)
Outline: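 Human lymphoblastoid LYMP1-002 cells, 2500/well, treated 16 h at 37 C in complete medium. Live-cell protease activity via GF-AFC fluorescence (Ex/Em 405/510) after 60 min reagent incubation; AC50 from Hill fits.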

[15] = MultiTox-Fluor Cytotoxicity Assay - LYMP1-003 - Dead Cells (AID 961); further: nearly all actives have a fitted effect of over 70% in size
Outline: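 Acute toxicity is scored as increased dead-cell protease activity in human lymphoblastoid LYMP1-003 cells after 16 h compound exposure in complete culture medium. Activity is normalized to DMSO basal and 15 uM tetraoctylammonium bromide as full response.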

[16] = MultiTox-Fluor Cytotoxicity Assay - LYMP1-003 - Live Cells (AID 962);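 further: cytotoxic hits lower the live-cell protease signal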
Outline: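 LYMP1-003 lymphoblastoid cells, 2500/well in complete medium, treated 16 h at 37 C; live-cell protease cleavage of GF-AFC read by fluorescence (Ex/Em 405/510) after 60 min reagent; AC50 from Hill fits of concentration-response.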

[17] = Cell Viability - LYMP1-003 - Assay at 24 hr (AID 963)
Outline: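 Human lymphoblastoid LYMP1-003 cells, 2500/well, treated 24 h at 37 C in complete medium. Viability read as intracellular ATP by CellTiter-Glo luminescence after 30 min at room temperature; AC50 from Hill-equation fits of qHTS concentration-response.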

[18] = Cell Viability - LYMP1-003 - Assay at 40 hr (AID 964); further: series mostly up to about 92 µM; nearly all actives have a fitted effect of over 60% in size
Outline: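 LYMP1-003 human lymphoblastoid cells, 2500/well, preincubated 5 h at 37 C, then treated with compound for 40 h at 37 C. Intracellular ATP read by CellTiter-Glo luminescence after 30 min at room temperature; AC50 from Hill-equation fits.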

[19] = Cell Viability - LYMP2-003 (AID 965);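 further: cells exposed to compounds for 24 h before reading; nearly all actives have a fitted effect of over 50% in size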
Outline: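 Human lymphoblastoid LYMP2-003 cells, 2500/well, exposed to compounds for 24 h at 37 C in complete medium. Viability read as intracellular ATP by CellTiter-Glo luminescence; AC50 from Hill-equation fits of qHTS concentration-response data.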

[20] = Cell Viability - LYMP2-004 (AID 966); further: nearly all actives have a fitted effect of over 65% in size
Outline: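 Lymphoblastoid LYMP2-004 cells, 2500 per well, were preincubated for 5 hr and then treated with compound for 24 h at 37 C in complete medium. Viability was read as cellular ATP by CellTiter-Glo luminescence, and AC50 values were taken from Hill fits to concentration-response data.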

[21] = Cell Viability - LYMP2-005 (AID 967); further: series mostly up to about 92 µM
Outline: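 Human lymphoblastoid LYMP2-005 cells, 2,500 per well in complete medium, rested 5 h at 37C then compound-treated 24 h at 37C. Intracellular ATP read by CellTiter-Glo luminescence after 30 min at room temperature; AC50 from Hill-equation fits of concentration-response data.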

[22] = Cell Viability - LYMP2-009 (AID 968); further: series mostly up to about 92 µM; nearly all actives have a fitted effect of over 55% in size

Measured: Potency

CN(C)CCOC(c1ccccc1)c1ccccc1 (tested in a mixture with another compound)
inactive: [1] | [2] | [3] | [4] | [5] | [6] | [7] | [8] | [9] | [10] | [11] | [12] | [13] | [14] | [15] | [16] | [17] | [18] | [19] | [20] | [21] | [22]
